Results from PubChem BioAssay (NCI).
The panel holds about 83,000 compounds, 20% with a hit somewhere; the sample as a whole holds those more often.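 Single-dose data. Exposure time 48 hours. Values below 10 considered active.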 The source made the active and inactive calls.

What was measured:
Test in all cases: NCI-60 one-dose screen, 48 h (100 = growth as untreated, 0 = no growth, -100 = all killed)
Settings in all cases: 10 µM unless noted
SK-MEL-2 melanoma = test system: SK-MEL-2 melanoma
EKVX NSCLC = test system: EKVX NSCLC
SN12C renal = test system: SN12C renal
UO-31 renal = test system: UO-31 renal
TK-10 renal = test system: TK-10 renal
ACHN renal = test system: ACHN renal
CAKI-1 renal = test system: CAKI-1 renal
CCRF-CEM leukemia = test system: CCRF-CEM leukemia
MOLT-4 leukemia = test system: MOLT-4 leukemia
A498 renal = test system: A498 renal

Measured: growth

COc1ccc(C/C(C)=C(\c2ccc(Cl)cc2)c2ccc(OCCN3CCCCC3)cc2)cc1
inactive: SK-MEL-2 melanoma 97% | EKVX NSCLC 102% | SN12C renal 94.3% | UO-31 renal 73.9% | TK-10 renal 97% | ACHN renal 92.3% | CAKI-1 renal 86.9% | CCRF-CEM leukemia 90.1% | MOLT-4 leukemia 75.4%

CC1=C([Se]CC(OC(=O)CC[Se]c2ccccc2)C(=O)NC(C)(C)C)C(=O)c2ccccc2C1=O (configuration not stated)
active: SK-MEL-2 melanoma 9.93% | EKVX NSCLC -65.4% | SN12C renal -62.5% | UO-31 renal -12% | TK-10 renal -89.8% | ACHN renal -55.5% | CAKI-1 renal -34.3% | CCRF-CEM leukemia -10.8% | MOLT-4 leukemia -31.6%

CCNCCNc1cc(C2CCCCC2)c(C#N)c2nc3ccccc3n12
inactive: SK-MEL-2 melanoma 23.2% | EKVX NSCLC 36% | SN12C renal 12.8% | TK-10 renal 27.2% | CAKI-1 renal 25.1%
active: UO-31 renal -41% | ACHN renal -52.2% | A498 renal -25.1% | MOLT-4 leukemia -7.01%

CCN(CC)c1ccc(\C=N/N=C(N)/C(N)=N\N=C/c2ccc(N(CC)CC)cc2)cc1
inactive: SK-MEL-2 melanoma 97.7% | EKVX NSCLC 104% | SN12C renal 105% | UO-31 renal 82.9% | TK-10 renal 113% | ACHN renal 96.4% | CAKI-1 renal 88.9% | CCRF-CEM leukemia 89% | MOLT-4 leukemia 95.8%

NS(=O)(=O)c1ccccc1NC(=O)Nc1nc2ccccc2s1
inactive: SK-MEL-2 melanoma 102% | EKVX NSCLC 85.6% | SN12C renal 98.3% | UO-31 renal 84.1% | TK-10 renal 153% | ACHN renal 99.4% | CAKI-1 renal 89.7% | CCRF-CEM leukemia 99.2% | MOLT-4 leukemia 102%

CC(C)(C)CC(C)(C)NC(=O)Nc1ncccc1OCc1ccccc1
inactive: SK-MEL-2 melanoma 83.5% | EKVX NSCLC 93.3% | SN12C renal 89.5% | UO-31 renal 73.9% | TK-10 renal 96.3% | ACHN renal 94.4% | CAKI-1 renal 80.2% | CCRF-CEM leukemia 94.2%

CCOC(=O)NC(C)C
inactive: SK-MEL-2 melanoma 114% | EKVX NSCLC 105% | SN12C renal 100% | UO-31 renal 81.5% | TK-10 renal 115% | ACHN renal 100% | CAKI-1 renal 98.2% | CCRF-CEM leukemia 110% | MOLT-4 leukemia 82.9%

COC1=CC(c2ccc[nH]2)=N/C1=C\c1[nH]c(C)c(CC(=O)OCc2ccccc2)c1CCC(=O)OCc1ccccc1
active: SK-MEL-2 melanoma -61.3% | EKVX NSCLC 4% | SN12C renal -15.6% | UO-31 renal -89.3% | TK-10 renal -21.5% | ACHN renal -30.6% | CAKI-1 renal -15.9% | CCRF-CEM leukemia -0.154% | MOLT-4 leukemia -10.6%

Fc1cnccc1C1CC(c2ccc(N3CCNCC3)cc2)=NN1 (configuration not stated)
inactive: SK-MEL-2 melanoma 92.7% | EKVX NSCLC 91% | SN12C renal 89.6% | UO-31 renal 77.2% | TK-10 renal 123% | ACHN renal 99.9% | CAKI-1 renal 80.6% | A498 renal 97.2% | MOLT-4 leukemia 74.2%

CCOC(=O)C1=C(C)NC(=O)NC1c1c(Cl)n(CCCl)c2ccccc12 (configuration not stated)
inactive: SK-MEL-2 melanoma 106% | EKVX NSCLC 97.8% | SN12C renal 101% | UO-31 renal 68.5% | TK-10 renal 34.1% | ACHN renal 99% | CAKI-1 renal 86.6% | A498 renal 95.3% | MOLT-4 leukemia 103%

CCn1c(SCC(=O)N/N=C(\C)c2ccc(Cl)cc2)nc2c1c(=O)n(C)c(=O)n2C
inactive: SK-MEL-2 melanoma 116% | EKVX NSCLC 97.9% | SN12C renal 100% | UO-31 renal 80.8% | TK-10 renal 125% | ACHN renal 99.5% | CAKI-1 renal 85.3% | A498 renal 91.3% | MOLT-4 leukemia 92.2%

COc1ccc(-c2ccc(-c3ccc(C(=N)N)cc3)s2)cc1Cl
inactive: SK-MEL-2 melanoma 101% | EKVX NSCLC 68.3% | TK-10 renal 111% | A498 renal 90.3%
active: SN12C renal -69.1% | UO-31 renal -47.6% | ACHN renal -98.7% | CAKI-1 renal -88.2% | MOLT-4 leukemia -50.1%

CCO/C=N/C1=C(C#N)C(c2ccc(Cl)cc2)c2sc3c(F)cccc3c2O1 (configuration not stated)
inactive: SK-MEL-2 melanoma 14.2% | EKVX NSCLC 75.7% | SN12C renal 79.7% | UO-31 renal 66% | TK-10 renal 88.1% | ACHN renal 92.3% | CAKI-1 renal 41.3% | CCRF-CEM leukemia 38.1% | MOLT-4 leukemia 71.5%

N#CSc1c[nH]c2cccc(/C=C/C(=O)/C=C(/C=C/c3cccc4[nH]cc(SC#N)c34)OB(F)F)c12
active: SK-MEL-2 melanoma -65% | EKVX NSCLC -10.4% | SN12C renal -21.8% | UO-31 renal -76% | TK-10 renal -51.7% | ACHN renal -48.9% | CAKI-1 renal -12.5% | CCRF-CEM leukemia -10.9% | MOLT-4 leukemia -14.4%

COc1ccc(C(=O)C/C(=C\c2ccc(Cl)cc2)C(=O)NCc2ccccc2)cc1
inactive: SK-MEL-2 melanoma 79.6% | EKVX NSCLC 95.6% | SN12C renal 91.3% | UO-31 renal 76% | TK-10 renal 72.7% | ACHN renal 92.7% | CAKI-1 renal 87.4% | A498 renal 88% | MOLT-4 leukemia 72.9%

O=C(Nc1nc2cc(C(=O)N3CCN(C(c4ccccc4)c4ccccc4)CC3)ccc2o1)c1ccc(NC2CCCCC2)c([N+](=O)[O-])c1
inactive: SK-MEL-2 melanoma 90.8% | EKVX NSCLC 52.5% | SN12C renal 53.8% | UO-31 renal 66.5% | TK-10 renal 84.5% | ACHN renal 47% | CAKI-1 renal 54.5% | CCRF-CEM leukemia 28.3%

O=S(=O)(c1ccccc1)n1cc2c(c1)-c1nc(Nc3ncccn3)sc1CC2
inactive: SK-MEL-2 melanoma 65.2% | EKVX NSCLC 72.4% | SN12C renal 57.2% | UO-31 renal 41.3% | TK-10 renal 64.3% | ACHN renal 22.9% | CAKI-1 renal 66.8% | A498 renal 43.7% | MOLT-4 leukemia 83.7%

C1CCC([PH+](C2CCCCC2)C2CCCCC2[PH+](C2CCCCC2)C2CCCCC2)CC1.[Au].[CH-]1CCCCC1C1CCCC[N-]1 (configuration not stated)
active: SK-MEL-2 melanoma -56.6% | EKVX NSCLC -77.6% | SN12C renal -47.3% | UO-31 renal -96.3% | TK-10 renal -58.7% | ACHN renal -99.4% | CAKI-1 renal -88% | A498 renal -71.1% | MOLT-4 leukemia -6.51%

Cc1cc(C(=O)Nc2ncc(Cc3cccc(C(F)(F)F)c3)s2)c2ccccc2n1
inactive: EKVX NSCLC 43.2% | SN12C renal 47.7% | UO-31 renal 29% | TK-10 renal 49.5% | ACHN renal 28.1% | CAKI-1 renal 13.3% | CCRF-CEM leukemia 11.8% | MOLT-4 leukemia 14.9%
active: SK-MEL-2 melanoma -16%

N#Cc1nc(-c2ccccc2)oc1S(=O)(=O)N1CCN(c2ccccc2)CC1
active: CCRF-CEM leukemia 2.42%
inactive: SK-MEL-2 melanoma 84.4% | EKVX NSCLC 116% | SN12C renal 88% | UO-31 renal 84.5% | TK-10 renal 104% | ACHN renal 102% | CAKI-1 renal 109% | MOLT-4 leukemia 12.2%

CCN(CC)Cc1cc(C=C2C(=O)NC(=S)NC2=O)cc(OC)c1O
inactive: SK-MEL-2 melanoma 119% | EKVX NSCLC 106% | SN12C renal 100% | UO-31 renal 90.1% | TK-10 renal 110% | ACHN renal 107% | CAKI-1 renal 99.3% | CCRF-CEM leukemia 104% | MOLT-4 leukemia 108%

O=S(=O)(Nc1ccc(Cl)c(C(F)(F)F)c1)c1ccc(-c2cnc(C3CC3)o2)cc1
active: SK-MEL-2 melanoma 5.31% | TK-10 renal 3.01% | A498 renal -8.08% | MOLT-4 leukemia 5.21%
inactive: EKVX NSCLC 31.5% | SN12C renal 10.7% | UO-31 renal 35.5% | ACHN renal 34.6% | CAKI-1 renal 35.6%

COC1/C=C/OC2(C)Oc3c(C)c(O)c4c(O)c(c(/C=N/Nc5ccc([N+](=O)[O-])cc5[N+](=O)[O-])c(O)c4c3C2=O)NC(=O)C(C)=C/C=C/C(C)C(O)C(C)C(O)C(C)C(OC(C)=O)C1C (configuration not stated)
inactive: SK-MEL-2 melanoma 30.5% | EKVX NSCLC 45.1% | UO-31 renal 70.2% | TK-10 renal 25.7% | ACHN renal 28.1% | CAKI-1 renal 74.2% | A498 renal 96%
active: SN12C renal -5.59% | MOLT-4 leukemia 0.359%

CCOC(=O)c1c(NC(=O)c2cccc(C(F)(F)F)c2)sc2c(CN(C)C)c(O)ccc12
inactive: SK-MEL-2 melanoma 108% | EKVX NSCLC 98.8% | SN12C renal 90% | UO-31 renal 48.9% | TK-10 renal 113% | ACHN renal 45.5% | CAKI-1 renal 71.1% | A498 renal 82% | MOLT-4 leukemia 43.4%

Cc1csc(Nc2nc(-c3ccccn3)nc(C(Cl)(Cl)Cl)n2)n1
inactive: SK-MEL-2 melanoma 95.8% | EKVX NSCLC 95.1% | SN12C renal 97.9% | UO-31 renal 84.3% | TK-10 renal 94.8% | ACHN renal 79.7% | CAKI-1 renal 82.2% | CCRF-CEM leukemia 59.2% | MOLT-4 leukemia 67.9%

O=c1c2cccc3c(N4CCCC4)ccc(c32)c2nc3ccccc3n12
active: MOLT-4 leukemia 2.57%
inactive: SK-MEL-2 melanoma 113% | EKVX NSCLC 75.9% | SN12C renal 64.8% | UO-31 renal 56.2% | TK-10 renal 87.6% | ACHN renal 52.3% | CAKI-1 renal 51.3% | A498 renal 38%
